Screens (PubChem BioAssay)
CCT modulator: modulators of cytosolic chaperonin (CCT/TRiC) activity; purified chaperonin ATPase assay, HTRF ADP detection, 30 min; activity change, % (no concentration beside the values), hits read low; 0.3% of 360,000 active; AID 651819; in the data active means activity change below about -30%
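Enzyme 40 or 20 nM (batch-dependent) in Tris pH 7.4/KCl/MgCl2/DTT; cpd 76 uM single point; ATP 10 uM; 30 min 37 °C; Transcreener ADP HTRF detection, 30 min RT; ratio 665/615.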
Sfp inh: blocks B. subtilis Sfp PPTase activity; Q9F4F7; Biochemical Sfp PPTase activity, qHTS; Potency, µM, for inactives: largest response in the series, negative = inhibition, actives largely listed as inhibitors; 3.5% of 310,000 active; AID 1490;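 further: the enzyme is Sfp with the accession as filed and its product quenches rhodamine fluorescence; potency means the concentration at half of the fitted maximal effect; 0% = enzyme reaction without inhibitor and -100% = no enzyme wells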
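Fluorescence-quenching assay with 15 nM Sfp, 5 uM rhodamine-CoA and 12.5 uM BHQ-2-labelled ybbR peptide in pH 7.6 Hepes/MgCl2 buffer. Enzyme was pre-incubated with compound for 15 min at room temperature. Rate was taken from the 30-min fluorescence change (525/598 nm).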
PLK1 PBD block: inhibitors of human PLK1 polo-box domain binding | P53350 | Plk1 PBD binding of FITC phosphopeptide, fluorescence polarization | Potency, µM, without a hit: max response, negative = inhibition, usual class: inhibitors | 2.8% of 360,000 active | AID 720504; further: potency means the concentration at half of the fitted maximal effect; series mostly up to about 57 µM; nearly all actives have a fitted effect of over 65% in size
VDR inhibitor: blocks the human vitamin D receptor; P11473; VDR-SRC2-3 peptide fluorescence polarization, 2 h; Potency, µM, without a hit: max response, negative = inhibition, usual class: inhibitors; 0.93% of 400,000 active; further: potency means the concentration at half of the fitted maximal effect
Target sequence (P11473 whole entry, looked up): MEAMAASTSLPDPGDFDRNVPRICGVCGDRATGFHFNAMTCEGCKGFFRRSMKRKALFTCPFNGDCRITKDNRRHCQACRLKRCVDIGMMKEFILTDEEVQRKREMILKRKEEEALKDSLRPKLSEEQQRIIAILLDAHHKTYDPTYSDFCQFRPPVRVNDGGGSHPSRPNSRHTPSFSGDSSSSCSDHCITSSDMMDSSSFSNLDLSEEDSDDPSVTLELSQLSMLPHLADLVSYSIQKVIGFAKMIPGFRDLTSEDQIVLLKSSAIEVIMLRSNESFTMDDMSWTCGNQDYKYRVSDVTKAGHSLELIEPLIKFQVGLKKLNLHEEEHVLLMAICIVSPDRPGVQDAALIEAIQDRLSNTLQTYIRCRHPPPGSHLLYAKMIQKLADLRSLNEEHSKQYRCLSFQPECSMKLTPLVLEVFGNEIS
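VDR–SRC2-3 interaction, FP format. Cmpds 23 nl via pintool, brief spin, 2 h ambient incubation.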
MmCpn inh: inhibitors of Methanococcus maripaludis chaperonin TRiC (MmCpn); purified Mm-Cpn ATPase, ADP Transcreener TR-FRET; Potency, µM (highest dose often 76.9 µM), without a hit: at the highest dose activity, negative = inhibition, most hits filed as inhibitors; 0.031% of 330,000 active; further: potency means the concentration at half of the fitted maximal effect; nearly all actives have a fitted effect of over 80% in size
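Inhibition of chaperonin ATP hydrolysis is measured as reduced ADP production, detected by competitive TR-FRET in which signal falls with ADP. Final enzyme 25 nM and ATP 10 uM, reacted 30 min at 37°C.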
G9a block: G9a (human) methyltransferase inhibition; G9a H3K9 monomethylation, AlphaScreen, 2 h; Q96KQ7; Potency, µM (titrated, usually from 102 µM), without a hit: at the highest dose activity, negative = inhibition, most hits filed as inhibitors; 8.8% of 350,000 active; further: potency means the concentration at half of the fitted maximal effect; nearly all actives have a fitted effect of over 75% in size
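G9a (20 nM) was preincubated 15 min with compound, then reacted 2 h at room temperature with 500 nM biotin-H3K9 peptide and 20 µM SAM. Monomethyl-H3K9 detected by AlphaScreen using anti-H3K9me1 antibody.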
* marks the source's active call; other numbers are inactive results; ? = inconclusive; . = no result given; [ ] = another dose, or the depositor's remark. The list is not random: actives were taken first. Their share in the collection is about 10%. Unless noted, the call rests on the fitted dose curve; in most records, active means well fitted curve in the direction sought with a large enough effect; inconclusive means small, poorly fitted or top-dose-only effect, or another doubt; inactive means no such curve, though single readings can be large; an effect the other way counts as inactive or inconclusive. Unless noted, on the % scale 0 is the no-effect control and ±100 the full control effect.

SMILES | CCT modulator | Sfp inh | PLK1 PBD block | VDR inhibitor | MmCpn inh | G9a block
COc1ccc(CCNC(=O)CC2SC(N)=NC2=O)cc1OC (configuration not stated) | -8.4 | 23.2% | 21.2µM* | ? | 2.3% | -34.5%
Cc1nn(CCC(=O)Nc2ccccc2Br)c(=O)c2nn(-c3ccccc3)c(C)c12 | . | . | . | 9.8% | . | -26.7%[59 µM]
COc1cc(NCCCCCCCN)c2ncccc2c1 | -2.1 | ? | -7.2% | -6.8% | -0.1% | -42.6%[59 µM]
Cc1cccc(N2C(=O)C(Cl)=C(Nc3c(C)n(C)n(-c4ccccc4)c3=O)C2=O)c1C | -6.8 | 56.2µM* | -9.4% | ? | -1.7% | 8.91µM*
CC(=O)NC1=NN(C(C)=O)C(C)(c2cccnc2)S1 (configuration not stated) | -1.3 | -16.3% | -26.8% | -1.0% | -3.0% | 44.7µM*
Clc1ccccc1-c1nnc(-c2cccnc2)o1 | -39.7* | 4.1% | -6.5% | 10.9% | -3.4% | 14.8%
O=C(O)c1cccc(-n2c(/C=C/c3cccc([N+](=O)[O-])c3)nc3ccccc3c2=O)c1 | 0.6 | -2.9% | -3.9% | -11.1% | -0.6% | 1.8%[0.501 µM]
CCc1ccc2[nH]c(=O)c(C(c3nnnn3CCOC)N3CCN(c4ccccc4)CC3)cc2c1 (configuration not stated) | 0.7 | 31.6µM* | -8.4% | -16.3% | -0.7% | 28.2µM*
Cc1nnc(NC(=O)CSCc2cc(=O)c3ccc(C)c(C)c3[nH]2)s1 | . | . | . | 13.5% | . | -2.3%[59 µM]
COc1cccc(CNc2ncc(-c3ccc(Br)cc3)n2C)c1 | . | . | . | 11.9% | . | 20µM*
Cc1c(CCC(=O)NCCc2ccccc2F)c(=O)oc2cc(O)ccc12 | . | . | . | 5.1% | . | -4.6%[59 µM]
Cc1ccc(C)c(NC(=O)CN(C)C(=O)c2ccc3[nH]c4c(c3c2)CC(C)CC4)c1 (configuration not stated) | 1.8 | . | -3.4% | -0.7% | 1.2% | 9.5%[0.501 µM]
O=C(NCC(=O)N1CCc2ccccc2C1)c1ccccc1Cl | -0.5 | 11.6% | 1.2% | -2.2% | -0.6% | 17.6%
COc1ccc(C(=O)C2CCCN(Cc3ccc4nonc4c3)C2)cc1OC (configuration not stated) | -0.9 | -4.5% | -7.9% | -6.5% | -1.5% | -45.1%
COC(=O)[C@@]1(Cc2ccc(OC)cc2)[C@H]2c3cc(C(=O)N(C)C)n(Cc4ccc(C(F)(F)F)nc4)c3C[C@H]2CN1C(=O)c1ccccc1 | . | 17.1% | . | . | . | .
Cc1cc2c(cc1S(=O)(=O)CCC(=O)N1CCN(c3ccccc3)CC1)OCC(=O)N2 | . | . | . | 11.7% | . | -4.4%[59 µM]
Cc1c(NC=C(C#N)C#N)c(=O)n(-c2ccccc2)n1C | 1.3 | 2.9% | -1.3% | -6.2% | 5.7% | 12.2%[0.501 µM]
COc1ccc2c(c1)OC(=O)CC2c1ccccc1C (configuration not stated) | . | -3.1% | . | -7.2% | . | 3.3%
CC(=O)COc1ccc2c(c1C)O/C(=C\c1ccco1)C2=O | -6.5 | ? | -14.7% | -10.5% | -2.3% | 28.2µM*
CN(C1CCCCC1)S(=O)(=O)c1ccc(Cl)c(C(=O)O)c1 | 0.5 | 18.2% | 18.9µM* | ? | 0.3% | 1.6%[59 µM]
COCCOC(=O)C1=C(C)NC2=C(C(=O)CCC2)C1c1ccc(N(C)C)cc1 (configuration not stated) | -14.6 | -1.1% | -7.4% | -0.8% | -0.8% | ?
CCNCc1ccccc1OCc1ccccc1 | 1.4 | 21.8% | ? | -1.9% | -0.6% | -4.6%
O=C(NC1CCCCCC1)C(=S)NCc1ccccc1 | 0.8 | 56.2µM* | 21.2µM* | ? | -4.7% | -115.8%[59 µM]
COc1ccccc1C(c1nnnn1C(C)(C)C)N1CCN(C(=O)c2ccco2)CC1 (configuration not stated) | 0.9 | 4.8% | -19.5% | -12.7% | -3.0% | 3.6%[59 µM]
COC(=O)c1ccc(NC2CC(=O)N(c3ccccc3C)C2=O)cc1 (configuration not stated) | -1.8 | -16.9% | -4.8% | -4.0% | 0.1% | ?
Cc1ccc(NC(=O)CNC(=O)N2CC(=O)Nc3ccccc32)cc1F | 1.5 | 16.6% | 7.52µM* | ? | -2.5% | 11.2%
CCCCC(=O)Nc1cccc(OCc2cc(=O)n3ccccc3n2)c1 | . | . | . | 21.4% | . | -3.2%[59 µM]
